# Test results published in PubChem BioAssay AID1159580 (chemical genetic matrix, 2015).
# Out of some 5,500 compounds screened, about 2,000 (36%) were called active. Roughly 18% stayed inconclusive and do not appear here. This is one part of the list. Values without a mark were called inactive. No stated cut-off is given here; in the data, active means normalized growth mostly below about 0.91 (no sharp cut-off); inconclusive means no clear call, values can overlap the other calls; inactive means mostly above about 0.92.
# Assay: chemical genetic growth profiling, strain panel (AID 1159580);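 further: tested at 20 µM; growth read once vehicle control cultures reached saturation at 30 °C; 1 = growth at the plate median or of vehicle wells; lower values mean less growth of the strain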
# Conditions: growth OD
compound,measurement,setting,value
CCC(C)(C)C(=O)O[C@H]1C[C@@H](C)C=C2C=C[C@H](C)[C@H](CC[C@@H]3C[C@@H](O)CC(=O)O3)[C@H]21,normalized growth,"S. cerevisiae deletion strains, locus YJR075W, strain HOC1, hits give low values",1
same,normalized growth,"S. cerevisiae deletion strains, locus YKL009W, strain mrt4, hits give low values",0.93
same,normalized growth,"S. cerevisiae deletion strains, locus YKL068W, hits give low values",1.03
same,normalized growth,"S. cerevisiae deletion strains, locus YKL085W, strain MDH1 (second series), hits give low values",1.02
same,normalized growth,"S. cerevisiae deletion strains, locus YKL085W, strain MDH1, hits give low values",1.02
same,normalized growth,"S. cerevisiae deletion strains, locus YKL160W, strain elf1, hits give low values",0.949
same,normalized growth,"S. cerevisiae deletion strains, locus YKL190W, strain CNB1, hits give low values",1.01
same,normalized growth,"S. cerevisiae deletion strains, locus YKR001C, strain vps1, hits give low values",1.01
same,normalized growth,"S. cerevisiae deletion strains, locus YKR026C, strain gcn3, hits give low values",1.01
same,normalized growth,"S. cerevisiae deletion strains, locus YKR091W, strain srl3, hits give low values",1.02
same,normalized growth,"S. cerevisiae deletion strains, locus YLL001W, strain dnm1, hits give low values",1
same,normalized growth,"S. cerevisiae deletion strains, locus YLL026W, hits give low values",0.981
same,normalized growth,"S. cerevisiae deletion strains, locus YLL041C, strain sdh2, hits give low values",1.01
same,normalized growth,"S. cerevisiae deletion strains, locus YLR027C, strain aat2, hits give low values",0.976
same,normalized growth,"S. cerevisiae deletion strains, locus YLR039C, strain RIC1, hits give low values",1.1
same,normalized growth,"S. cerevisiae deletion strains, locus YLR058C, strain SHM2, hits give low values",1.02
same,normalized growth,"S. cerevisiae deletion strains, locus YLR102C, strain apc9, hits give low values",1.04
same,normalized growth,"S. cerevisiae deletion strains, locus YLR113W, strain HOG1, hits give low values",1.04
same,normalized growth,"S. cerevisiae deletion strains, locus YLR221C, strain rsa3, hits give low values",0.909
same,normalized growth,"S. cerevisiae deletion strains, locus YLR258W, strain gsy2, hits give low values",0.927
same,normalized growth,"S. cerevisiae deletion strains, locus YLR262C, strain YPT6 (second series), hits give low values",1.05
same,normalized growth,"S. cerevisiae deletion strains, locus YLR262C, strain YPT6, hits give low values",0.58
same,normalized growth,"S. cerevisiae deletion strains, locus YLR268W, strain sec22, hits give low values",0.993
same,normalized growth,"S. cerevisiae deletion strains, locus YLR320W, strain mms22, hits give low values",0.855 (active)
same,normalized growth,"S. cerevisiae deletion strains, locus YLR330W, strain CHS5, hits give low values",1
same,normalized growth,"S. cerevisiae deletion strains, locus YLR342W, strain FKS1 (second series), hits give low values",1.01
same,normalized growth,"S. cerevisiae deletion strains, locus YLR342W, strain FKS1, hits give low values",1
same,normalized growth,"S. cerevisiae deletion strains, locus YLR357W, strain rsc2, hits give low values",1.01
same,normalized growth,"S. cerevisiae deletion strains, locus YLR370C, strain arc18, hits give low values",1.01
same,normalized growth,"S. cerevisiae deletion strains, locus YLR371W, strain rom2, hits give low values",1.04
same,normalized growth,"S. cerevisiae deletion strains, locus YLR384C, strain iki3, hits give low values",0.978
same,normalized growth,"S. cerevisiae deletion strains, locus YLR418C, strain cdc73, hits give low values",0.856
same,normalized growth,"S. cerevisiae deletion strains, locus YML016C, strain PPZ1, hits give low values",1.02
same,normalized growth,"S. cerevisiae deletion strains, locus YML032C, strain rad52, hits give low values",1.02
same,normalized growth,"S. cerevisiae deletion strains, locus YML120C, strain ndi1, hits give low values",0.987
same,normalized growth,"S. cerevisiae deletion strains, locus YML124C, strain tub3, hits give low values",1.04
same,normalized growth,"S. cerevisiae deletion strains, locus YMR058W, strain fet3, hits give low values",0.977
same,normalized growth,"S. cerevisiae deletion strains, locus YMR078C, strain ctf18, hits give low values",1.04
same,normalized growth,"S. cerevisiae deletion strains, locus YMR125W, strain sto1, hits give low values",0.97
same,normalized growth,"S. cerevisiae deletion strains, locus YMR129W, hits give low values",1.02
same,normalized growth,"S. cerevisiae deletion strains, locus YMR205C, strain PFK2, hits give low values",0.978
same,normalized growth,"S. cerevisiae deletion strains, locus YMR223W, strain ubp8, hits give low values",0.991
same,normalized growth,"S. cerevisiae deletion strains, locus YMR231W, strain pep5, hits give low values",1
same,normalized growth,"S. cerevisiae deletion strains, locus YMR263W, strain SAP30, hits give low values",0.99
same,normalized growth,"S. cerevisiae deletion strains, locus YMR307W, strain GAS1, hits give low values",0.554 (active)
same,normalized growth,"S. cerevisiae deletion strains, locus YNL067W, strain RPL9B, hits give low values",0.998
same,normalized growth,"S. cerevisiae deletion strains, locus YNL071W, strain lat1, hits give low values",0.834 (active)
same,normalized growth,"S. cerevisiae deletion strains, locus YNL128W, strain TEP1, hits give low values",0.979
same,normalized growth,"S. cerevisiae deletion strains, locus YNL153C, strain GIM3, hits give low values",0.986
same,normalized growth,"S. cerevisiae deletion strains, locus YNL183C, strain NPR1, hits give low values",0.897
same,normalized growth,"S. cerevisiae deletion strains, locus YNL209W, strain ssb2, hits give low values",0.88 (active)
same,normalized growth,"S. cerevisiae deletion strains, locus YNL233W, strain BNI4, hits give low values",0.947
same,normalized growth,"S. cerevisiae deletion strains, locus YNL248C, strain rpa49, hits give low values",0.932
same,normalized growth,"S. cerevisiae deletion strains, locus YNL250W, strain rad50, hits give low values",0.988
same,normalized growth,"S. cerevisiae deletion strains, locus YNL271C, strain bni1, hits give low values",1.01
same,normalized growth,"S. cerevisiae deletion strains, locus YNL298W, strain CLA4, hits give low values",1.03
same,normalized growth,"S. cerevisiae deletion strains, locus YNL307C, strain MCK1, hits give low values",0.942
same,normalized growth,"S. cerevisiae deletion strains, locus YNL322C, strain KRE1 (second series), hits give low values",1.07
same,normalized growth,"S. cerevisiae deletion strains, locus YNL322C, strain KRE1, hits give low values",1.01
same,normalized growth,"S. cerevisiae deletion strains, locus YNR049C, strain mso1, hits give low values",1.02
same,normalized growth,"S. cerevisiae deletion strains, locus YNR052C, strain pop2, hits give low values",0.911 (active)
same,normalized growth,"S. cerevisiae deletion strains, locus YOL006C, strain TOP1, hits give low values",0.909
same,normalized growth,"S. cerevisiae deletion strains, locus YOL012C, strain htz1",1.29
same,normalized growth,"S. cerevisiae deletion strains, locus YOL147C, strain pex11, hits give low values",1.04
same,normalized growth,"S. cerevisiae deletion strains, locus YOR001W, strain rrp6, hits give low values",1.01
same,normalized growth,"S. cerevisiae deletion strains, locus YOR061W, strain CKA2, hits give low values",1.01
same,normalized growth,"S. cerevisiae deletion strains, locus YOR069W, strain VPS5, hits give low values",0.998
same,normalized growth,"S. cerevisiae deletion strains, locus YOR070C, strain gyp1, hits give low values",0.845 (active)
same,normalized growth,"S. cerevisiae deletion strains, locus YOR080W, strain dia2, hits give low values",0.971
same,normalized growth,"S. cerevisiae deletion strains, locus YOR083W, strain WHI5, hits give low values",0.981
same,normalized growth,"S. cerevisiae deletion strains, locus YOR106W, strain vam3, hits give low values",0.931
same,normalized growth,"S. cerevisiae deletion strains, locus YOR136W, strain idh2, hits give low values",1.01
same,normalized growth,"S. cerevisiae deletion strains, locus YOR144C, strain elg1, hits give low values",1.03
same,normalized growth,"S. cerevisiae deletion strains, locus YOR184W, strain ser1, hits give low values",0.944
same,normalized growth,"S. cerevisiae deletion strains, locus YOR231W, strain MKK1, hits give low values",0.956
same,normalized growth,"S. cerevisiae deletion strains, locus YOR265W, strain rbl2, hits give low values",0.922 (active)
same,normalized growth,"S. cerevisiae deletion strains, locus YOR270C, strain vph1, hits give low values",0.57 (active)
same,normalized growth,"S. cerevisiae deletion strains, locus YOR290C, strain snf2, hits give low values",0.991
same,normalized growth,"S. cerevisiae deletion strains, locus YOR316C, strain cot1, hits give low values",1.03
same,normalized growth,"S. cerevisiae deletion strains, locus YPL051W, strain arl3, hits give low values",0.946
same,normalized growth,"S. cerevisiae deletion strains, locus YPL055C, strain LGE1, hits give low values",0.926
same,normalized growth,"S. cerevisiae deletion strains, locus YPL078C, strain atp4, hits give low values",0.983
same,normalized growth,"S. cerevisiae deletion strains, locus YPL106C, strain sse1, hits give low values",1.15 [resistant] (active)
same,normalized growth,"S. cerevisiae deletion strains, locus YPL240C, strain hsp82, hits give low values",0.997
same,normalized growth,"S. cerevisiae deletion strains, locus YPL241C, strain CIN2, hits give low values",1
same,normalized growth,"S. cerevisiae deletion strains, locus YPL256C, strain CLN2, hits give low values",1.02
same,normalized growth,"S. cerevisiae deletion strains, locus YPR119W, strain clb2, hits give low values",1.04
same,normalized growth,"S. cerevisiae deletion strains, locus YPR141C, strain kar3, hits give low values",1.02
same,normalized growth,"S. cerevisiae deletion strains, locus YPR163C, strain tif3, hits give low values",1.01
same,normalized growth,"S. cerevisiae deletion strains, locus YPR167C, strain met16, hits give low values",1.03
same,normalized growth,"S. cerevisiae deletion strains, strain wtn01, hits give low values",1.03
same,normalized growth,"S. cerevisiae strains, strain wild type, hits give low values",0.997
